Measurements from PubChem BioAssay (EPA / NIEHS).
“And” between values parts separate entries of the source, which are not always exact repeats. Identical values can stand only once. Some structures have more than one record in an assay (separate samples or runs), and their calls can disagree. The source made the active and inactive calls. The calls were made as follows: active = hit-call score of the fitted dose curve at least 0.9, where 1 is the maximum; inactive = score below 0.9.

Tests used:
[1] = ATG_GLI_CIS: Attagene CIS-FACTORIAL HepG2 Assay for human Zinc Finger Protein GLI1 (AID 2282945); details: HepG2, Attagene cis-factorial reporter mRNA, GLI element; actives raise or lower the signal
Procedure, shortened: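 Transiently transfected HepG2 cells report endogenous transcription factor activity via cis-element-driven reporter units. After 24 h compound exposure, reporter mRNA was measured by RT-PCR with capillary electrophoresis; bidirectional fitting against DMSO baseline.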

[2] = ATG_GRE_CIS: Attagene CIS-FACTORIAL HepG2 Assay for human Glucocorticoid Response Elements (GRE) (AID 2282947); details: HepG2 GRE cis-reporter, Attagene multiplex mRNA; actives raise or lower the signal
Procedure, shortened: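 Fluorescence intensity of reporter-specific cDNA fragments, separated by capillary electrophoresis, provides the signal. Constructs carry cis-regulating promoters in transiently transfected HepG2 liver cells; 24 h incubation; fitting is bidirectional against DMSO.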

[3] = ATG_ISRE_CIS: Attagene CIS-FACTORIAL HepG2 Assay for human Interferon Regulatory Factor 1 (IRF1) binding to an Interferon-Stimulated Response Element (ISRE) (AID 2282948); details: HepG2 ISRE cis-reporter (Attagene), mRNA transcription readout; actives raise or lower the signal
Procedure, shortened: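 Read-out: fluorescent RT-PCR products resolved by capillary electrophoresis, reporting endogenous transcription factor activity via ISRE-driven reporter mRNA in transfected HepG2 cells dosed for 24 h; gain or loss fitted relative to DMSO.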

[4] = ATG_M_32_CIS: Attagene CIS-FACTORIAL HepG2 Assay for M32 Transcription Factor (Internal Marker) (AID 2282949); details: HepG2 Attagene cis-factorial M32 reporter, mRNA; actives raise or lower the signal;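 also: background control marker of the multiplexed CIS panel rather than a real target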
Procedure, shortened: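 HepG2 transfectants (cis-regulated reporter transcription units) dosed 24 h. Reporter mRNA by RT-PCR plus CE, analysed as gain or loss relative to DMSO.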

[5] = ATG_M_06_CIS: Attagene CIS-FACTORIAL HepG2 Assay for M06 Transcription Factor (Internal Marker) (AID 2282950); details: HepG2 Attagene CIS-FACTORIAL M06 internal marker reporter; actives raise or lower the signal
Procedure, shortened: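 Cells (HepG2, transiently carrying cis-driven reporter units) receive chemical for 24 h before RNA isolation. Reporter cDNA is PCR-amplified, FAM-labelled by primer extension, HpaI-digested and sized on a capillary analyser.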

[6] = target: Hypoxia-inducible factor 1-alpha (Homo sapiens) (UniProt Q16665); assay: ATG_HIF1a_CIS: Attagene CIS-FACTORIAL HepG2 Assay for human Hypoxia Inducible Factor 1 (HIF1A) (AID 2282951); details: HepG2 Attagene cis-factorial HIF1a reporter transcription; actives raise or lower the signal
Hypoxia-inducible factor 1-alpha (Homo sapiens), sequence (Q16665 whole entry, looked up): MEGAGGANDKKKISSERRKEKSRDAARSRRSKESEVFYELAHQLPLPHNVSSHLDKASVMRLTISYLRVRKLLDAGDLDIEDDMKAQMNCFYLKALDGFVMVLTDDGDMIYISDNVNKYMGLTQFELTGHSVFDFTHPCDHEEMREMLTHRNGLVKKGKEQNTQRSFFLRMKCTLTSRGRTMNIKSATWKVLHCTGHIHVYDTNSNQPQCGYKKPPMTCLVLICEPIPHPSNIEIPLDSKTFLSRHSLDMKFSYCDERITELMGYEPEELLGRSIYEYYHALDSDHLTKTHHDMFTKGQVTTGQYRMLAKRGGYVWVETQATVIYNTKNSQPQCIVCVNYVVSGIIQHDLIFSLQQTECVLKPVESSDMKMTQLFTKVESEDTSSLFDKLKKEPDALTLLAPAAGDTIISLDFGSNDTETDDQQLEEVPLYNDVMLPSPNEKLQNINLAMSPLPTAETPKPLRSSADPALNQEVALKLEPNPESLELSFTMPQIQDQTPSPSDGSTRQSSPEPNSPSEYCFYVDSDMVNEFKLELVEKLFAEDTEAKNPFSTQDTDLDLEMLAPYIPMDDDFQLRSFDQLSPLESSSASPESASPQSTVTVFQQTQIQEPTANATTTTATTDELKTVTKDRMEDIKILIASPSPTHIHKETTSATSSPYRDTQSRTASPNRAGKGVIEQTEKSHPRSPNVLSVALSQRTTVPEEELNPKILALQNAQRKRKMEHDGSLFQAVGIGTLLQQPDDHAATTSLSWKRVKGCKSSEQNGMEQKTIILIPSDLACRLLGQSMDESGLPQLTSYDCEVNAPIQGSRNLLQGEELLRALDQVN
Procedure, shortened: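 HepG2 cells transiently transfected with multiplexed cis-promoter reporter units; reporter mRNA read 24 h after dosing by RT-PCR, 6-FAM primer-extension labelling, HpaI digestion and capillary electrophoresis. Bidirectional fit versus DMSO baseline.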

[7] = target: Heat shock factor protein 1 (Homo sapiens) (UniProt Q00613); assay: ATG_HSE_CIS: Attagene CIS-FACTORIAL HepG2 Assay for human Heat Shock Transcription Factor 1 (HSE) (AID 2282953); details: HepG2 HSE cis-reporter, Attagene RNA transcription; actives raise or lower the signal
Heat shock factor protein 1 (Homo sapiens), sequence (Q00613 whole entry, looked up): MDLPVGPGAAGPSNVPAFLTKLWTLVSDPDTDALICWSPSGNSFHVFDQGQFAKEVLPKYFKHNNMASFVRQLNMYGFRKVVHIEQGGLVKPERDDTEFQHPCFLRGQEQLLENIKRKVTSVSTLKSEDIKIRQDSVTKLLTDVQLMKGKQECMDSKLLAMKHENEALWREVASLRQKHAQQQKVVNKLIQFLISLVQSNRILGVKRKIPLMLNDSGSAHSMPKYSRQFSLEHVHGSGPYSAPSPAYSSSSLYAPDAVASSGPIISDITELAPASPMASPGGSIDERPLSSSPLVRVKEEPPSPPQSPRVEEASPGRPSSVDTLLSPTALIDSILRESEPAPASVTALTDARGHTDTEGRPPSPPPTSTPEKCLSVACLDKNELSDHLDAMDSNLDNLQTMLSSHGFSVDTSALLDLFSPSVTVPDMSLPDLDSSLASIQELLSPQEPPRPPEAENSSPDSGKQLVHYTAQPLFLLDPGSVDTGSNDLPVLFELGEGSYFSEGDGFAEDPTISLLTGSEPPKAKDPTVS
Procedure, shortened: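 Liver-derived HepG2 cells carry transiently introduced multiple reporter units governed by cis promoters. Reporter RNA measured 24 h post-dose through reverse transcription, PCR amplification, fluorescent labelling and capillary electrophoresis, normalised to DMSO.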

[8] = ATG_MRE_CIS: Attagene CIS-FACTORIAL HepG2 Assay for human Metal Responsive Element (MRE) (AID 2282954); details: HepG2 MRE cis-reporter transcription, Attagene multiplex; actives raise or lower the signal
Procedure, shortened: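 Measured here is mRNA induction from an MRE cis-element reporter in HepG2 after 24 h, quantified by fluorescence of labelled RT-PCR products on capillary electrophoresis; gain- and loss-of-signal fits use DMSO as baseline.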

[9] = ATG_PBREM_CIS: Attagene CIS-FACTORIAL HepG2 Assay for human Phenobarbital-responsive Enhancer Module (PBREM) (AID 2282955); details: HepG2 PBREM cis-reporter, Attagene multiplexed transcription; actives raise or lower the signal
Procedure, shortened: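 HepG2 cells transiently transfected with multiple cis-regulated reporter transcription units; endogenous factor activity at the PBREM element measured as reporter mRNA 24 h after dosing, via RT-PCR and capillary electrophoresis of fluorescent fragments; bidirectional fitting versus DMSO.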

[10] = target: Paired box protein Pax-6 (Homo sapiens) (UniProt P26367); assay: ATG_Pax6_CIS: Attagene CIS-FACTORIAL HepG2 Assay for human Paired Box 6 (PAX6) (AID 2282956); details: HepG2 CIS-FACTORIAL PAX6 reporter transcription, RNA readout; actives raise or lower the signal
Paired box protein Pax-6 (Homo sapiens), sequence (P26367 whole entry, looked up): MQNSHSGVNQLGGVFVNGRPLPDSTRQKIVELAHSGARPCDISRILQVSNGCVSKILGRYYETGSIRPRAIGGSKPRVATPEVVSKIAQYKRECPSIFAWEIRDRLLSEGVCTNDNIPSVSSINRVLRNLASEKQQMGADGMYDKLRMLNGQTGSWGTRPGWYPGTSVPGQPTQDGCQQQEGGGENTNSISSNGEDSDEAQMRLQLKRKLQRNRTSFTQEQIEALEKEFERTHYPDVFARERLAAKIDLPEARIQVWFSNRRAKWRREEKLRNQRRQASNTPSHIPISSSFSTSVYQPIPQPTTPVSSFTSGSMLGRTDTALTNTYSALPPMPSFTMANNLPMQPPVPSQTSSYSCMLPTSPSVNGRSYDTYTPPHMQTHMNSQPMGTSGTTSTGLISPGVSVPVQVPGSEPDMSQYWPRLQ
Procedure, shortened: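 Readout: reporter transcript fluorescence after RT-PCR and capillary electrophoresis. Cells: HepG2, transiently transfected with cis-regulated MRTUs. Exposure 24 h. Gain or loss of signal fitted bidirectionally relative to DMSO.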

[11] = ATG_PXRE_CIS: Attagene CIS-FACTORIAL HepG2 Assay for human Pregnane X Receptor Element (PXRE) (AID 2282957); details: HepG2 Attagene CIS-FACTORIAL PXRE reporter, mRNA; actives raise or lower the signal
Procedure, shortened: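 After a 24 h chemical incubation, total RNA from transfected HepG2 cells was reverse-transcribed and reporter cDNA amplified, FAM-labeled, HpaI-digested and sized by capillary electrophoresis. DMSO served as baseline for bidirectional curve fitting.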

[12] = ATG_PPRE_CIS: Attagene CIS-FACTORIAL HepG2 Assay for human Peroxisome Proliferator-activated Response Element (PPRE) (AID 2282958); details: HepG2 PPRE cis-element reporter, Attagene transcription factor profiling; actives raise or lower the signal
Procedure, shortened: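 HepG2 cells transiently transfected with multiplexed cis-element reporter units measure endogenous transcription factor activity. After 24 h compound exposure, reporter mRNA is quantified by RT-PCR, 6-FAM labeling, HpaI digestion and capillary electrophoresis; bidirectional fits are made against DMSO baseline.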

[13] = ATG_RORE_CIS: Attagene CIS-FACTORIAL HepG2 Assay for human RAR-related Orphan Receptor Element (RORE) (AID 2282959); details: HepG2 Attagene cis-factorial RORE reporter, mRNA; actives raise or lower the signal
Procedure, shortened: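 HepG2 cells transiently transfected with multiple cis-element reporter transcription units, exposed to chemical for 24 h. Reporter mRNA quantified by RT-PCR, 6-FAM primer-extension labeling, HpaI digestion and capillary electrophoresis; bidirectional fit versus DMSO baseline.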

[14] = ATG_Sox_CIS: Attagene CIS-FACTORIAL HepG2 Assay for human SRY-box transcription factor (SOX) (AID 2282960); details: HepG2 Attagene cis-factorial SOX reporter, mRNA; actives raise or lower the signal
Procedure, shortened: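 HepG2 cells transiently transfected with cis-element-driven multiple reporter transcription units, dosed 24 h; reporter mRNA measured by RT-PCR, FAM labelling, HpaI digestion and capillary electrophoresis. Bidirectional fit versus DMSO baseline.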

[15] = target: Transcription factor Sp1 (Homo sapiens) (UniProt P08047); assay: ATG_Sp1_CIS: Attagene CIS-FACTORIAL HepG2 Assay for human Specificity Protein 1 (Sp1) (AID 2282961); details: HepG2 Sp1 cis-reporter transcription, actives raise or lower the signal
Transcription factor Sp1 (Homo sapiens), sequence (P08047 whole entry, looked up): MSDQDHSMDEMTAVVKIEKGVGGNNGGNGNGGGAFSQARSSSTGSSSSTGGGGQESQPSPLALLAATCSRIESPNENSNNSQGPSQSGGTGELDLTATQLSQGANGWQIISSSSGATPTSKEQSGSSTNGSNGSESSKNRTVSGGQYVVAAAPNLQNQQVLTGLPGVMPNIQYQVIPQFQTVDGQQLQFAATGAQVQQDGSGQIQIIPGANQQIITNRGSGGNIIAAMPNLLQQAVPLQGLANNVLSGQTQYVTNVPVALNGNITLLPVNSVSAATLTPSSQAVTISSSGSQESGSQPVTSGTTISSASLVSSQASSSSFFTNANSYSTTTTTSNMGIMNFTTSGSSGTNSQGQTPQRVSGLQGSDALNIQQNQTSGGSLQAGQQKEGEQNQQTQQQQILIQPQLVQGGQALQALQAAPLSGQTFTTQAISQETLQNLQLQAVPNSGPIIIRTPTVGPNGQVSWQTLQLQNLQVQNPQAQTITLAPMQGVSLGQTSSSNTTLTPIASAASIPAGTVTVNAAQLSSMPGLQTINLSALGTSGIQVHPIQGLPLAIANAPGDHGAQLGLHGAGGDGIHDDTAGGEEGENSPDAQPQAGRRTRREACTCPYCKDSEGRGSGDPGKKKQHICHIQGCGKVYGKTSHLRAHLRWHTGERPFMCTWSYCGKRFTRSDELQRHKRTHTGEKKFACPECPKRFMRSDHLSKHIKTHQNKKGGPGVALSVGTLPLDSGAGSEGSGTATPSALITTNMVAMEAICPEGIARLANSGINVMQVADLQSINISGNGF
Procedure, shortened: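 HepG2 cells transiently transfected with multiple reporter transcription units driven by cis-regulatory elements; Sp1-responsive reporter mRNA measured 24 h after dosing by RT-PCR and capillary electrophoresis fluorescence, fitted bidirectionally against DMSO baseline.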

[16] = ATG_SREBP_CIS: Attagene CIS-FACTORIAL HepG2 Assay for human Sterol Regulatory Element Binding (SREBP) (AID 2282962); details: HepG2 Attagene cis-factorial SREBP reporter, mRNA; actives raise or lower the signal
Procedure, shortened: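 Readout: fluorescent reporter-transcript peaks resolved by capillary electrophoresis after RT-PCR. Cells were human HepG2 carrying transfected cis-promoter reporter constructs, dosed for 24 h. Gain or loss of signal was fitted against DMSO controls.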

[17] = target: Signal transducer and activator of transcription 3 (Homo sapiens) (UniProt P40763); assay: ATG_STAT3_CIS: Attagene CIS-FACTORIAL HepG2 Assay for human Signal Transducer and Activator of Transcription 3 (STAT3) (AID 2282963); details: HepG2, Attagene cis-factorial STAT3 reporter transcription; actives raise or lower the signal
Signal transducer and activator of transcription 3 (Homo sapiens), sequence (P40763 whole entry, looked up, the tested form may be a part): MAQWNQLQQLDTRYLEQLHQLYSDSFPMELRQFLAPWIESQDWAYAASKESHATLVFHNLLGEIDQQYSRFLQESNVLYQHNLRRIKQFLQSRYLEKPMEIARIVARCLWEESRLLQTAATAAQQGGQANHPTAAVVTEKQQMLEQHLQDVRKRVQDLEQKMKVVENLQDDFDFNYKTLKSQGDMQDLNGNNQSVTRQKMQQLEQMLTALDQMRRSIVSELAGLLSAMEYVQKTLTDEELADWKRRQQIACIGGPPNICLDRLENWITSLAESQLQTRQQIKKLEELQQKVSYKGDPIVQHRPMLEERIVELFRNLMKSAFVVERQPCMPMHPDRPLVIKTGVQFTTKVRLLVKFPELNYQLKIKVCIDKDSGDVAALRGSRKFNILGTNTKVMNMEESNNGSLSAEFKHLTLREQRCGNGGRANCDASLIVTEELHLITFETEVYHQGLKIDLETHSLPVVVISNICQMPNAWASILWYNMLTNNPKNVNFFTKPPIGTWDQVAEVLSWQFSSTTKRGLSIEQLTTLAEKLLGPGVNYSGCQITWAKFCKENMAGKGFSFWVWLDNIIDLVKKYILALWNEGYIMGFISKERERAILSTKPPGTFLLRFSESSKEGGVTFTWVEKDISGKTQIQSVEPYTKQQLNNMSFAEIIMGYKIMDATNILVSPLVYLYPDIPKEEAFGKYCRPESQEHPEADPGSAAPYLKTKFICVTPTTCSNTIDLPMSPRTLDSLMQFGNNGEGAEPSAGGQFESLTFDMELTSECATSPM
Procedure, shortened: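 Fluorescence intensity of 6-FAM-labelled reporter fragments, separated by capillary electrophoresis after RT-PCR, gave the signal. Cells were HepG2 transfected with cis-element reporter units and treated 24 h; fitting was bidirectional relative to DMSO.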

[18] = ATG_TA_CIS: Attagene CIS-FACTORIAL HepG2 Assay for human TA Basal Promoter (AID 2282964); details: HepG2 Attagene CIS-factorial TA basal promoter reporter; actives raise or lower the signal
Procedure, shortened: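 Background internal-marker endpoint from a 52-component HepG2 cis-reporter panel. Cells treated 24 h; reporter transcripts quantified via RT-PCR and CE fluorescence against DMSO baseline.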

[19] = target: Hepatocyte nuclear factor 6 (Homo sapiens) (UniProt Q9UBC0); assay: ATG_HNF6_CIS: Attagene CIS-FACTORIAL HepG2 Assay for human Hepatocyte Nuclear Factor 6 (HNF6) (AID 2282952); details: HepG2 Attagene cis-factorial HNF6 reporter transcription; actives raise or lower the signal
Hepatocyte nuclear factor 6 (Homo sapiens), sequence (Q9UBC0 whole entry, looked up, the tested form may be a part): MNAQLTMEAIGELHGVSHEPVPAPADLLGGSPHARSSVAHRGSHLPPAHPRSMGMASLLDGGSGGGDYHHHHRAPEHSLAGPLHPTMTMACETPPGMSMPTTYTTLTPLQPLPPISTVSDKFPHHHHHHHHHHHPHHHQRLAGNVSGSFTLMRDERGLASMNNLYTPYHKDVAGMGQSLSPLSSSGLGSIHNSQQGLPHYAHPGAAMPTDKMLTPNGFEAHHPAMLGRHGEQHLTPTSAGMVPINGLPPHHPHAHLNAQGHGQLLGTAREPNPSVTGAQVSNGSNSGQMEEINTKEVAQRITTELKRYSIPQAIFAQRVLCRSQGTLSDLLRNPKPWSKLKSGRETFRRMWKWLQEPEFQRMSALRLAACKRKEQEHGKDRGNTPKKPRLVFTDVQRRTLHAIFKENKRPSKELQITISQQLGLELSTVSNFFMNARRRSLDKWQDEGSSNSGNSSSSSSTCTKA
Procedure, shortened: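 First, HepG2 cells were transfected with the multiplexed cis reporter library and dosed with chemical for 24 h. Next, RNA was reverse-transcribed, PCR-amplified and fluorescently labelled. Finally, HpaI-digested fragments were read by capillary electrophoresis.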

Measured: AC50

CCCOC(=O)CC
not listed: [19]
inactive: all other assays above

CC(=O)c1cccnc1
not listed: [7]
inactive: all other assays above

CC/C=C\CCOC(=O)C(C)C
not listed: [9] | [13] | [14] | [19]
inactive: all other assays above

CCCCCCCCCCCCN1CCOCC1
not listed: [6]
inactive: all other assays above

CC(CO)(CO)[N+](=O)[O-]
not listed: [7] | [9] | [10] | [18]
inactive: all other assays above

CC(C)(C)c1cccc(O)c1
active: [11] 11.5 µM
not listed: [7] | [9] | [10] | [13]
inactive: all other assays above

C[C@]12CC[C@@H]3c4ccc(O)cc4CC[C@H]3[C@@H]1CC[C@@H]2O
inactive: [1] | [2] | [3] | [4] | [5] | [19] | [7] | [8] | [9] | [11] | [12] | [13] | [14] | [15] | [16] | [17] | [18]
active: [8] 31.8 µM and 21 µM and 25.8 µM | [11] 5.88 µM [middle of 4 runs] | [12] 27 µM | [16] 26.5 µM and 25.8 µM

C/C=C(\C)C(=O)OC/C=C(\C)CCC=C(C)C
active: [12] 39.6 µM | [16] 61.3 µM
not listed: [7] | [9]
inactive: all other assays above
